Test results taken from PubChem BioAssay AID1259313 (Sanford-Burnham Center for Chemical Genomics, 2017).
The whole screen tested about 340,000 compounds, of which about 8,500 (2.5%) were called active. What follows is part of a selection rich in actives, with near analogues and random picks from the rest. Unmarked numbers belong to inactive results.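 How the source made its calls: active means melting temperature shift of at least 10% of the positive control shift, at one fixed dose; inactive means the rest.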

What follows are compounds tested on Glutamate receptor ionotropic, NMDA 3A (GRIN3A) ligand-binding domain (assay: binders of NR3A ligand-binding domain, primary screen, biophysical, differential scanning fluorimetry, uHTS (AID 1259313)). Details: NR3A LBD differential scanning fluorimetry, at 25 µM, active compounds read high, 0% = protein alone, 100% = glycine-bound protein.

Which Tm shift relative to glycine control does the source give for `Cc1nc(COc2cc3oc(=O)cc(C)c3cc2Cl)cs1` here?
The Tm shift relative to glycine control was -0.26%.

`Cc1ccc(NC(=O)c2cc(-c3ccccc3O)n[nH]2)cc1C` was tested. Which Tm shift relative to glycine control did it give?
Its Tm shift relative to glycine control is 26.2% (active).

Which Tm shift relative to glycine control does the source give for `C[C@@H](Nc1nc(-c2ccccc2)nc2c1oc1ccccc12)C(=O)O` here?
The Tm shift relative to glycine control was 5.42%.

Which Tm shift relative to glycine control does the source give for `NC(=O)C[n+]1cccc(C(N)=O)c1` here?
The Tm shift relative to glycine control was -0.09%.

How did the Tm shift relative to glycine control turn out when `Cc1cc(Cl)ccc1OCCCC(=O)NCc1ccccn1` was run?
The Tm shift relative to glycine control was -3.24%.

How did the Tm shift relative to glycine control turn out when `COc1cc(/C=N/NC(=O)Nc2ccccc2)ccc1OCCOc1ccccc1C` was run?
The Tm shift relative to glycine control was -1.19%.

For `Cn1cc(S(=O)(=O)NC(c2ccccc2)c2ccccc2)c(=O)n(C)c1=O`, which Tm shift relative to glycine control is on record?
The Tm shift relative to glycine control was -0.16%.

With `O=S(=O)(Nc1ccccc1Br)c1cccs1` as the compound, how does the Tm shift relative to glycine control read?
Its Tm shift relative to glycine control is 0.85%.

How did the Tm shift relative to glycine control turn out when `COc1cc(C(=O)NCC(=O)N2CC=C(c3ccccc3)CC2)cc(OC)c1OC` was run?
Its Tm shift relative to glycine control is 0.85%.

How did the Tm shift relative to glycine control turn out when `O=C(Nc1ccc2nc3n(c(=O)c2c1)CCCC3)c1ccc(Cl)nc1` was run?
The Tm shift relative to glycine control was -1.29%.

How did the Tm shift relative to glycine control turn out when `CC1=NN(c2ccc(Cl)c(C(=O)O)c2)C(=O)/C1=C/c1ccc(-c2ccccc2[N+](=O)[O-])o1` was run?
Its Tm shift relative to glycine control is 31.1% (active).

How did the Tm shift relative to glycine control turn out when `COc1ccccc1NC(=O)COC(=O)COc1ccccc1F` was run?
Its Tm shift relative to glycine control is 0.17%.

With `COC(=O)COc1ccc2c(=O)c(Oc3ccccc3Br)coc2c1` as the compound, how does the Tm shift relative to glycine control read?
Its Tm shift relative to glycine control is 17.5% (active).

With `COc1cc(NC(=O)c2cccs2)ccc1NC(=O)c1ccccc1Cl` as the compound, how does the Tm shift relative to glycine control read?
Its Tm shift relative to glycine control is 11.9% (active).

How did the Tm shift relative to glycine control turn out when `O=C(Nc1ccc(O)cc1)c1ccc(NC(=O)c2ccco2)cc1` was run?
Its Tm shift relative to glycine control is 25% (active).

Which Tm shift relative to glycine control does the source give for `CC1CCCCC1NC(=O)Cn1cnc2c1c(=O)n(C)c(=O)n2C` (centres undefined) here?
The Tm shift relative to glycine control was -0.41%.

Which Tm shift relative to glycine control does the source give for `Cc1nn(C)c(Cl)c1CN1CCC(Oc2ccc(C(=O)N3CCCC3)cc2)CC1` here?
The Tm shift relative to glycine control was 12.6% (active).

`Cc1cc(Nc2cccc(C)c2C)n2ncnc2n1` was tested. Which Tm shift relative to glycine control did it give?
Its Tm shift relative to glycine control is 1.12%.

`NS(=O)(=O)c1ccc(CCNC(=O)CN2C(=O)c3ccccc3S2(=O)=O)cc1` was tested. Which Tm shift relative to glycine control did it give?
The Tm shift relative to glycine control was 3.53%.

How did the Tm shift relative to glycine control turn out when `COc1ccc(/C=C/CN2CCCC(C(=O)c3cc(F)ccc3F)C2)cc1` (centres undefined) was run?
Its Tm shift relative to glycine control is -1.5%.

Which Tm shift relative to glycine control does the source give for `Cc1noc(C)c1CSCC(=O)Nc1nc2ccc(Oc3ccccc3)cc2s1` here?
Its Tm shift relative to glycine control is 0.97%.

Which Tm shift relative to glycine control does the source give for `O=C(Nc1ccc(Cl)cc1)C1c2cccc[n+]2CC(=O)N1Cc1ccc2c(c1)OCO2` (centres undefined) here?
Its Tm shift relative to glycine control is 0.68%.

`O=C(Nc1cccc(-c2nc3ccccc3[nH]2)c1)c1ccc(C(=O)Nc2cccc(-c3nc4ccccc4[nH]3)c2)cc1` was tested. Which Tm shift relative to glycine control did it give?
The Tm shift relative to glycine control was 27.9% (active).

Which Tm shift relative to glycine control does the source give for `CCC(=O)c1cn(CCOc2ccccc2OC)c2ccccc12` here?
Its Tm shift relative to glycine control is 2.85%.

`COc1ccc(-n2nc(C(=O)NCC(=O)N3CCCCCC3)c3ccccc3c2=O)cc1Cl` was tested. Which Tm shift relative to glycine control did it give?
The Tm shift relative to glycine control was -2.28%.

`COc1cc2c(cc1OC)C(c1ccccc1Br)NC(=O)C2` (centres undefined) was tested. Which Tm shift relative to glycine control did it give?
The Tm shift relative to glycine control was -0.95%.

Which Tm shift relative to glycine control does the source give for `Fc1cc(F)c2nc(Nc3nc4c(F)cccc4s3)sc2c1` here?
The Tm shift relative to glycine control was 17.3% (active).

How did the Tm shift relative to glycine control turn out when `O=C(NCc1csc(-c2cccs2)n1)C1CC1` was run?
The Tm shift relative to glycine control was 0.25%.

How did the Tm shift relative to glycine control turn out when `COc1ccc(OCC(=O)OCCN(C)C)cc1` was run?
The Tm shift relative to glycine control was -1.53%.

For `Cc1ccc(C(=O)/C=C/Nc2ccc(S(=O)(=O)Nc3onc(C)c3C)cc2)cc1`, which Tm shift relative to glycine control is on record?
Its Tm shift relative to glycine control is -6.78%.

`CCOc1c(Cl)cc(/C=N/O)cc1OC` was tested. Which Tm shift relative to glycine control did it give?
The Tm shift relative to glycine control was 10.8% (active).

With `COc1cc(CO)ccc1OCC(=O)Nc1cccc2ccccc12` as the compound, how does the Tm shift relative to glycine control read?
Its Tm shift relative to glycine control is 1.02%.

With `NC(=O)Nc1ccccc1C(=O)NCCc1ccccc1` as the compound, how does the Tm shift relative to glycine control read?
The Tm shift relative to glycine control was -3.04%.

Which Tm shift relative to glycine control does the source give for `Cc1cc(C)c(NC(=O)CN2CCOCCOCCOCCOCC2)c(C)c1` here?
Its Tm shift relative to glycine control is 0.86%.

Which Tm shift relative to glycine control does the source give for `COC(=O)c1c(-c2ccsc2)oc2ccc(-c3cc(OC)c(OC)c(OC)c3)cc12` here?
Its Tm shift relative to glycine control is 14.2% (active).

`O=C(Nc1cccc(-c2cccc(Cl)c2)c1)C1CCN(C2CCC2)CC1` was tested. Which Tm shift relative to glycine control did it give?
Its Tm shift relative to glycine control is -0.08%.

With `Cc1nonc1C(=O)N/N=C/c1ccc(O)cc1` as the compound, how does the Tm shift relative to glycine control read?
The Tm shift relative to glycine control was -3.82%.

`O=C(CSc1ccccc1)Nc1nnc(/C=C/c2ccccc2)s1` was tested. Which Tm shift relative to glycine control did it give?
The Tm shift relative to glycine control was -4.65%.

`CCCc1cc(C(=O)Nc2ccc(C(=O)OC)cc2)cs1` was tested. Which Tm shift relative to glycine control did it give?
Its Tm shift relative to glycine control is -10.4%.

With `Cn1c(Nc2cccc(Cl)c2)nc2ccccc21` as the compound, how does the Tm shift relative to glycine control read?
Its Tm shift relative to glycine control is 8.46%.

`Cc1cc(=O)oc2cc(OC(C)C(=O)NCCc3ccc(S(N)(=O)=O)cc3)ccc12` (centres undefined) was tested. Which Tm shift relative to glycine control did it give?
The Tm shift relative to glycine control was -2.25%.

With `O=C(N/N=C/c1cccc(OCc2ccccc2)c1)c1ccc(Br)o1` as the compound, how does the Tm shift relative to glycine control read?
Its Tm shift relative to glycine control is -4.34%.

`COC(=O)c1ccc(NC(=O)C23CC4CC(C2)CC(n2cnc(Cl)n2)(C4)C3)cc1` was tested. Which Tm shift relative to glycine control did it give?
Its Tm shift relative to glycine control is -0.61%.

With `O=C(O)/C=C/c1ccc(OCCCF)cc1` as the compound, how does the Tm shift relative to glycine control read?
Its Tm shift relative to glycine control is -1.35%.

With `Cc1ccc(CNC(=O)CCNS(=O)(=O)c2cccc3nonc23)cc1` as the compound, how does the Tm shift relative to glycine control read?
The Tm shift relative to glycine control was 17.3% (active).

`Cc1cccc([C@H]2[C@@H]3C=CC[C@@H](C)[C@@H]3C(=O)N2Cc2ccccc2)c1` was tested. Which Tm shift relative to glycine control did it give?
The Tm shift relative to glycine control was 0.67%.

`COc1cccc(NC(=O)CN(C)C(=O)/C=C/c2cc(OC)ccc2OC)c1` was tested. Which Tm shift relative to glycine control did it give?
The Tm shift relative to glycine control was -3.12%.

How did the Tm shift relative to glycine control turn out when `c1ccc(C(=NNc2nc3ccccc3s2)c2ccccn2)cc1` was run?
The Tm shift relative to glycine control was -7.5%.

How did the Tm shift relative to glycine control turn out when `Cc1cc(C)nc(SCc2cn3c(C)cc(C)nc3n2)n1` was run?
Its Tm shift relative to glycine control is -0.2%.

For `CN(C(=O)CSc1nnc(-c2ccc3c(c2)OCO3)o1)C1CCS(=O)(=O)C1` (centres undefined), which Tm shift relative to glycine control is on record?
Its Tm shift relative to glycine control is 1.73%.

For `Cc1cccc(C(=O)Nc2ccccc2C(=O)NCc2cccnc2)c1`, which Tm shift relative to glycine control is on record?
Its Tm shift relative to glycine control is -0.85%.

How did the Tm shift relative to glycine control turn out when `CCC(=O)Nc1ccc2nn(-c3ccc(F)cc3)nc2c1` was run?
The Tm shift relative to glycine control was -10.1%.

How did the Tm shift relative to glycine control turn out when `Nc1ccc(SCCN2C(=O)c3ccccc3C2=O)cc1` was run?
Its Tm shift relative to glycine control is -0.18%.

For `Cc1ccc(NC(=O)Cn2nnc(C(=O)NCc3ccco3)c2N)c(C)c1`, which Tm shift relative to glycine control is on record?
Its Tm shift relative to glycine control is 1.53%.

How did the Tm shift relative to glycine control turn out when `CCOC(=O)N1CCN(C(=O)CN(C2CCCCC2)S(C)(=O)=O)CC1` was run?
The Tm shift relative to glycine control was -2.35%.

For `O=C(NCC(O)c1ccc([N+](=O)[O-])cc1)C1CCCCC1` (centres undefined), which Tm shift relative to glycine control is on record?
The Tm shift relative to glycine control was -0.64%.

For `Cc1cc(C)cc(OCC(=O)OCC(=O)NC2CCCC2)c1`, which Tm shift relative to glycine control is on record?
Its Tm shift relative to glycine control is 1.75%.

With `CC(=O)N(CN1C(=O)C2C3C=CC(C3)C2C1=O)c1cccc(Cl)c1` (centres undefined) as the compound, how does the Tm shift relative to glycine control read?
The Tm shift relative to glycine control was -2.44%.

How did the Tm shift relative to glycine control turn out when `O=C(Nc1ccc(OCC(=O)N2CCOCC2)cc1)c1cc(F)c(F)cc1Cl` was run?
Its Tm shift relative to glycine control is -1.28%.
